# Measurements reported in article PMC7862700, “An all-to-all approach to the identification of sequence-specific readers for epigenetic DNA modifications on cytosine”.
# Tests used:
# Assay in all cases: DAPPL (digital affinity profiling via proximity ligation, sequencing); 10 mM Tris-HCl pH 7.5, 50 mM NaCl, 1 mM DTT, 4% glycerol, room temperature, 30 min; GST-TFs on glutathione beads, 16-mer random dsDNA library, 0.1% formaldehyde crosslink after washing; high values mean tight binding
# Conditions in all cases: protein: recombinant; tags: N-terminal GST; dsDNA, one strand shown
# FLI1 = target: T1, FLI1 (Homo sapiens, UniProt Q01543 1-452)
# T1 sequence: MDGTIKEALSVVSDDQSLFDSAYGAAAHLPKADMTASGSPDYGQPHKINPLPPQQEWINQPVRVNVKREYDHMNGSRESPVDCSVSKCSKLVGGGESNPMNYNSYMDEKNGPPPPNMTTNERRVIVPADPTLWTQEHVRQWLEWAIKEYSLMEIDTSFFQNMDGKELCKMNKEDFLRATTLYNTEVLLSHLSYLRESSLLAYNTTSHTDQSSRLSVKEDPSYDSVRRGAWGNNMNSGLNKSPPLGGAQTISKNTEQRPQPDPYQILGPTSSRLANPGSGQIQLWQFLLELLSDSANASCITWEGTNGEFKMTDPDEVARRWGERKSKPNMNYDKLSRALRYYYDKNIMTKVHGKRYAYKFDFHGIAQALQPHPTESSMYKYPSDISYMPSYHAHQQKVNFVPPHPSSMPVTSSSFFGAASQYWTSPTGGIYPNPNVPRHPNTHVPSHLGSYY
# Method in brief: (§1)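 In yeast, human transcription factors were expressed with a GST fusion, then pulled down on glutathione beads and given DNA barcodes. Pooled with a tag-only sample, they were exposed to 200 nmole of a 16-mer random double-stranded DNA library (Tris/NaCl/DTT/glycerol buffer, room temperature, 30 min), washed, crosslinked with 0.1% formaldehyde, proximity-ligated using BsaI/T4 ligase for 1 h at 37 °C, PCR-amplified and read on an Illumina NextSeq500. Each hexamer's frequency of reads for a factor, divided by the matching frequency for the tag-only sample, gives the binding signal.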
# ELK1 = target: T2, ELK1 (Homo sapiens, UniProt P19419 1-428)
# T2 sequence: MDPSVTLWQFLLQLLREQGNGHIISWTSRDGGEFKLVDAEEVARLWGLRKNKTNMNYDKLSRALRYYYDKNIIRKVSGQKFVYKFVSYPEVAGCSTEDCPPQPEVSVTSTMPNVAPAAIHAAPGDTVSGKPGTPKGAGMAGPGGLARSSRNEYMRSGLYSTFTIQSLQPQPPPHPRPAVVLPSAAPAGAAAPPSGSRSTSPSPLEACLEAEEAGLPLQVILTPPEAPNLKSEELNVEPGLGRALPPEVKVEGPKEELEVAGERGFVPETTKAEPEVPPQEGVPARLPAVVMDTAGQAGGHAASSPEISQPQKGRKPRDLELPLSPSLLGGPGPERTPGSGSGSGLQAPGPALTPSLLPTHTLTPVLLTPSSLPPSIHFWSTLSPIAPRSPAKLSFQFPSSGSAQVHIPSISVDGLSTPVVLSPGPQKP
# Method in brief: as §1
# GABPA = target: T3, GABPA (Homo sapiens, UniProt Q06546 1-454)
# T3 sequence: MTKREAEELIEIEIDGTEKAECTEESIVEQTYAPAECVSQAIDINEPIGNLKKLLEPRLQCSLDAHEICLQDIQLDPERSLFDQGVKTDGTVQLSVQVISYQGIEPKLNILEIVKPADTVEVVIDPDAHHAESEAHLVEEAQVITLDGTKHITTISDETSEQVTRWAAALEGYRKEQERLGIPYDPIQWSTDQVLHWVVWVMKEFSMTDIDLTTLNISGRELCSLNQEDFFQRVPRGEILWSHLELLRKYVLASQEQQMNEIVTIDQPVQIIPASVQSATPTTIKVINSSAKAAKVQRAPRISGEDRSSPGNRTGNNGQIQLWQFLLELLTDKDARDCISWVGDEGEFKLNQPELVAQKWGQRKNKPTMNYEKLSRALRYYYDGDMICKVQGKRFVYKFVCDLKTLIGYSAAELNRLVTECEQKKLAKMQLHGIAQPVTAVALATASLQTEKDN
# Method in brief: as §1
# ERG = target: T4, ERG (Homo sapiens, UniProt P11308 1-479)
# T4 sequence: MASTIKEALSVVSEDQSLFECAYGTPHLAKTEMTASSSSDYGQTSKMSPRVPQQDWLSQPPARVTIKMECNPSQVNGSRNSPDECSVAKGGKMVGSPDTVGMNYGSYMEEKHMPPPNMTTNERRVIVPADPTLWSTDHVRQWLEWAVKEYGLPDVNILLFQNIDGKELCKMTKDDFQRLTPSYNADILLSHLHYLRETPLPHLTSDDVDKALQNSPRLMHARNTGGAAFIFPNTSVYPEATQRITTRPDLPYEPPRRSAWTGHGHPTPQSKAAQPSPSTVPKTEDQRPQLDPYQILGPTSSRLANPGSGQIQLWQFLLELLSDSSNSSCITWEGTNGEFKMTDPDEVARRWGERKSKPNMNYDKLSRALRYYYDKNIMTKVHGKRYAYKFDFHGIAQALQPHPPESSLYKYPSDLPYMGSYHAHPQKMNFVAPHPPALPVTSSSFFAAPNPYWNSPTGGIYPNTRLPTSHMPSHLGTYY
# Method in brief: as §1
# ELF1 = ELF1 (Homo sapiens, UniProt P32519 1-619)
# Method in brief: as §1
# EHF = target: T5, EHF (Homo sapiens, UniProt Q9NZC4 1-300)
# T5 sequence: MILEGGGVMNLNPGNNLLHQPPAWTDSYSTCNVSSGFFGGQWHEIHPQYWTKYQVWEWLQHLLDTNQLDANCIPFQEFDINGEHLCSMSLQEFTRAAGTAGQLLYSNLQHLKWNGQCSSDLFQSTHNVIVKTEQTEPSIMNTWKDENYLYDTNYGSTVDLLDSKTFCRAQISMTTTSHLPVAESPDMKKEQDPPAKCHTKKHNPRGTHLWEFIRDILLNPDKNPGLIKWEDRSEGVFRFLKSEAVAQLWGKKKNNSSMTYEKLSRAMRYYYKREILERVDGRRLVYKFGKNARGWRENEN
# Method in brief: as §1
# SPI1 = SPI1 (Homo sapiens, UniProt P17947 1-270)
# Method in brief: as §1
# SPIB = SPIB (Homo sapiens, UniProt Q01892 1-262)
# Method in brief: as §1
# ELK3 = target: T6, ELK3 (Homo sapiens, UniProt P41970 1-407)
# T6 sequence: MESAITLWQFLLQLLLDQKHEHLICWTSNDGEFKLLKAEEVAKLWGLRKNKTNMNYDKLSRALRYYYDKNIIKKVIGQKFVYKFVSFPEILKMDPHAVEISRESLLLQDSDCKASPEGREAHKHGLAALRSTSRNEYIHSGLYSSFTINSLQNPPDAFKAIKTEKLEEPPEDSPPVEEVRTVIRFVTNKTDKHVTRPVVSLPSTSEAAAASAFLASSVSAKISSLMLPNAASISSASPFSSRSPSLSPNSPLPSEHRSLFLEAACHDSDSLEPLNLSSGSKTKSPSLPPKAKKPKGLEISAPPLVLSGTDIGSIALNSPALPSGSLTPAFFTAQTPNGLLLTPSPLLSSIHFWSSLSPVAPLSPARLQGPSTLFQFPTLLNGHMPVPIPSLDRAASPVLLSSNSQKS
# Method in brief: as §1
# FEV = target: T7, FEV (Homo sapiens, UniProt Q99581 1-238)
# T7 sequence: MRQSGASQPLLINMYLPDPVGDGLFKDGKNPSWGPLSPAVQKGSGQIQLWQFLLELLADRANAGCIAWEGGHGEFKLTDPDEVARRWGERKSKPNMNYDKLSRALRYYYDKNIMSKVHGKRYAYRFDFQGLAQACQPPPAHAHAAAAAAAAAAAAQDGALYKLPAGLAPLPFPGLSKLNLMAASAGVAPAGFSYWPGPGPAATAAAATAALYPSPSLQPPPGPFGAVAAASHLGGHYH
# Method in brief: as §1
# Sequence of SPIB (Q01892 whole entry): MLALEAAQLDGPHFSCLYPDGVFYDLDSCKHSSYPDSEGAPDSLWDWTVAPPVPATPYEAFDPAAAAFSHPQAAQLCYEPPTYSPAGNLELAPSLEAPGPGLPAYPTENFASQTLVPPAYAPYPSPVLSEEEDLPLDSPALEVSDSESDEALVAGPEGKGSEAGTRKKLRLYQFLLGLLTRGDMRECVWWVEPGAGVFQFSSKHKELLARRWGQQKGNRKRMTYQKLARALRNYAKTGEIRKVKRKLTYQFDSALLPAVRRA
# Sequence of ELF1 (P32519 whole entry): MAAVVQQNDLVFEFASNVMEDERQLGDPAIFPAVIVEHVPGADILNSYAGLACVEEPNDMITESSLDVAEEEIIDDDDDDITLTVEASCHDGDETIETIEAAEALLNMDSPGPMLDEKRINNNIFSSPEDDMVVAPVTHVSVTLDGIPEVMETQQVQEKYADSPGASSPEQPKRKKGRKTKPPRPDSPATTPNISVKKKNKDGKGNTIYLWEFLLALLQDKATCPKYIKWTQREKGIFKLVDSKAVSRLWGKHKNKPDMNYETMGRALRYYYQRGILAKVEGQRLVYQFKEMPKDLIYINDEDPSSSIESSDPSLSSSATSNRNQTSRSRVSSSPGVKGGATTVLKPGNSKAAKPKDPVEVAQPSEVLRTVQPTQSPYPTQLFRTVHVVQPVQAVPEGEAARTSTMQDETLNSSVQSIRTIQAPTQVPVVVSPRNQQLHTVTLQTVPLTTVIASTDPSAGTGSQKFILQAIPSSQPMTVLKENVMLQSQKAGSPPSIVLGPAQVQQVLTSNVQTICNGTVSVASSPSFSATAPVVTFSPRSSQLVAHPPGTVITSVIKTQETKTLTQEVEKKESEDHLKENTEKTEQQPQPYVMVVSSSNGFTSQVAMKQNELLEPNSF
sequence,measurement,setting,value
TGGCCA,binding signal,FLI1,"1.1 fold enrichment (6-mer frequency, TF over GST control)"
same,binding signal,ELK1,"1.09 fold enrichment (6-mer frequency, TF over GST control)"
same,binding signal,GABPA,"1.16 fold enrichment (6-mer frequency, TF over GST control)"
same,binding signal,ERG,"1.05 fold enrichment (6-mer frequency, TF over GST control)"
same,binding signal,ELF1,"1.14 fold enrichment (6-mer frequency, TF over GST control)"
same,binding signal,EHF,"1.05 fold enrichment (6-mer frequency, TF over GST control)"
same,binding signal,SPI1,"1.05 fold enrichment (6-mer frequency, TF over GST control)"
same,binding signal,SPIB,"1.13 fold enrichment (6-mer frequency, TF over GST control)"
same,binding signal,ELK3,"1.1 fold enrichment (6-mer frequency, TF over GST control)"
same,binding signal,FEV,"1.13 fold enrichment (6-mer frequency, TF over GST control)"
